The results in this text go back to PubChem BioAssay (NCI).

About 83,000 compounds went through this panel and 20% of them were active in at least one assay; those are over-represented in the sample as a whole.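 Activity criterion: percent growth below 10, measured after cells in 96-well plates were exposed to a single compound concentration for 48 hours.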 A number with no mark means an inactive call. Active and inactive are the calls of the source.

In the test the test system is T-47D breast. Description: NCI-60 one-dose screen, 48 h (100 = growth as untreated, 0 = no growth, -100 = all killed). The settings on record: 10 µM unless noted.
Turning to `CC1(C)c2[nH]c3ccccc3c2C[C@]2(C)[C@H]3C(=O)C=C4[C@@H]5C[C@@](C)(C(N)=O)CC[C@]5(C)CC[C@@]4(C)[C@]3(C)CC[C@@H]12`, the growth was 20.3%. For the molecule `C[C@H]1[C@H](C)CC[C@]2(C(=O)NCC#CCN3CCN(C)CC3)CC[C@]3(C)C(=CC[C@@H]4[C@@]5(C)Cc6c([nH]c7ccccc67)C(C)(C)[C@@H]5CC[C@]43C)[C@H]12`, the growth is 76.7%. With `CC(=O)O[C@@H]1C2CCC3C(CC[C@@]4(C)C3CC[C@@H]4C(C)N(C)C)[C@@]2(C)CC[C@@H]1NC(=O)C=C(C)C` (stereo partly specified), the growth is -28% (active). Then `CCN1C(=O)N(CC)C2Nn3c(s/c(=C\c4ccc(OC)cc4)c3=O)=NC21` (stereo unspecified), with 48.8%; and `CN1CCC(=C(c2ccccc2)c2ccccc2)C(c2ccccc2)C1` (stereo unspecified), with 93.7%; and `O=C(Cc1ccccc1)NNc1nc(Cl)nc(N2CCN(C(c3ccccc3)c3ccccc3)CC2)n1`, with 84.4%.

On to `N#CC(C#N)=Cc1cc2ccccc2nc1Oc1ccc(C(F)(F)F)cc1`, for which the growth is 90.6%. Then `COc1cc(/C=C\c2cc(OC)c(OC)c(OC)c2)cc(N)c1OC`, with 82.8%; and `COc1cccc(-c2nc3occn3c2-c2ccnc(NCCCNS(=O)(=O)c3ccc(C(F)(F)F)cc3)n2)c1`, with 39.1%; and `O=C(O)c1ccc2c(c1)C(=O)N(Cc1ccccc1)C2=O`, with 95.8%. As to `C=C(C)[C@@H]1CC[C@]2(C(=O)N3CCN(C)CC3)CC[C@]3(C)[C@H](CC[C@@H]4[C@@]5(C)CC[C@H](O)C(C)(C)[C@@H]5CC[C@]43C)[C@@H]12`, the growth was -73.8% (active).
